In the library only some 1.5% were active in any assay of this set; here they are far more common.
BRCA1 expr up: qHTS Assay to Identify Small Molecule Activators of BRCA1 Expression; 380,000 tested, 1.1% active; MCF7-BRCA1-FFLuc reporter, luminescence, 48 h; response scale: scaled: vehicle 0%, 10 µM genistein 100%; Potency, µM (titrated, usually from 46.1 µM), inactives show at the top dose activation, usual class: activators; further: potency means the concentration at half of the fitted maximal effect; nearly all actives have a fitted effect of over 80% in size
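Using MCF7 cells harboring a BRCA1 firefly luciferase reporter, plated 2 h before compound pinning, the screen measured luminescence after 48 h incubation. Responses were normalized to DMSO and 10 microM genistein, then fitted for concentration-effect.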
gsp antagonist: qHTS for Antagonists of gsp, the Etiologic Mutation Responsible for Fibrous Dysplasia/McCune-Albright Syndrome: qHTS; gsp-mutant cells, cAMP HTRF, 30 min; Potency, µM (series often up to 76.9 µM), without a hit: at the top dose activity change, negative = inhibition, usual class: inhibitors; 340,000 tested, 0.4% active; calls by dose curve; cell line not stated here;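 further: intracellular cAMP measured with PDE inhibitor Ro 20-1724 present during compound exposure; potency means the concentration at half of the fitted maximal effect; on the % scale 0 is the no-effect control and ±100 the full control effect; nearly all actives have a fitted effect of over 65% in size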
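HTRF cAMP measurement after 30 min RT detection following 30 min, 37C compound treatment alongside […] (added as 300 uM solution) in G418-selected cells seeded at 2000/well and grown 16–24 h.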
IL2 activator: qHTS of IL-2 Activators; IL-2 activation reporter assay, cell-based qHTS; stimulated with anti-CD3/CD4/CD28 beads; in transgenic mouse T cells; activation, % (series mostly up to about 46 µM); 360,000 tested, 0.065% active; AID 652025, 2013; in the data active means activation above about 50%; inconclusive means mostly about 30% to 49%; further: 0% is about no effect
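Screening format: compound pinned onto unstimulated transgenic mouse T cells, 60 min incubation, then anti-CD3/anti-CD4/anti-CD28 bead stimulation for 18 hours at 37 degrees C, followed by EGFP and DsRed detection.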
gsp agonist: qHTS for Agonist of gsp, the Etiologic Mutation Responsible for Fibrous Dysplasia/McCune-Albright Syndrome: qHTS | gsp mutant cells, cAMP HTRF, 30 min | AID 624287, 2012 | 340,000 tested, 0.13% active | Potency, µM (series often up to 76.9 µM), for the others: at the top dose activation (cAMP increase), hits mostly activators; active means well fitted activation curve with a large enough effect; inconclusive means small, poorly fitted or top-dose-only effect, or another doubt; inactive means no such curve, though single readings can be large or run the other way; cell line not stated here;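 further: phosphodiesterase inhibitor Ro 20-1724 added with compounds to block cAMP breakdown; potency means the concentration at half of the fitted maximal effect; nearly all actives have a fitted effect of over 60% in size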
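Cells in DMEM/10% FBS with G418 were pretreated with compounds in DMSO plus […] (300 uM stock) for 30 min at 37C. cAMP was measured by HTRF (cAMP-d2 plus anti-cAMP antibody-K) after 30 min at room temperature.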
IDH1 R132H inh: qHTS for Inhibitors of mutant isocitrate dehydrogenase 1 (IDH1): qHTS; Potency, µM (doses to about 76.6 µM), for inactives: at the top dose activity change, negative = inhibition, actives largely listed as inhibitors; 390,000 tested, 0.093% active; IDH1-R132H enzyme, NADPH consumption, diaphorase/resazurin fluorescence; Isocitrate dehydrogenase [NADP] cytoplasmic (Homo sapiens), O75874; further: potency means the concentration at half of the fitted maximal effect; on the % scale 0 is the no-effect control and ±100 the full control effect; nearly all actives have a fitted effect of over 65% in size
Target sequence (O75874 whole entry R132H, stated change not applied): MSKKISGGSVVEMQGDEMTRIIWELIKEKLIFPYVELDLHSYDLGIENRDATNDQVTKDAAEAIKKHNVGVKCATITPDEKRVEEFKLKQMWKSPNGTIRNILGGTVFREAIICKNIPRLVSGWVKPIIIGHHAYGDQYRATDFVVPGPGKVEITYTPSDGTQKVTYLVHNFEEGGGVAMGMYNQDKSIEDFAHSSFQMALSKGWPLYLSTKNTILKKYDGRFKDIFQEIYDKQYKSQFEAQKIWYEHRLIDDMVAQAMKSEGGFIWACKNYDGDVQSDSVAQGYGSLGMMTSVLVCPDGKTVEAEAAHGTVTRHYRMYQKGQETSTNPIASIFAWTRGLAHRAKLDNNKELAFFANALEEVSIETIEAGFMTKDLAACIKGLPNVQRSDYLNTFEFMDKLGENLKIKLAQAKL
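IDH1-R132H (0.5 ug/mL) preincubated 30 min with compound, then NADPH (0.016 mM) and alpha-KG (2 mM) added; 80 min at RT, pH 7.5. Remaining NADPH coupled via diaphorase/resazurin to fluorescence (540/590 nm); concentration-response curves normalized to no-enzyme control.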
Numbers without * were called inactive; [ ] = dose if it differs, or a comment. Unless noted, the call rests on the fitted dose curve; in most records, active means well fitted curve in the direction sought with a large enough effect; inconclusive means small, poorly fitted or top-dose-only effect, or another doubt; inactive means no such curve, though single readings can be large; an effect the other way counts as inactive or inconclusive.

Screening O=C(Cc1ccccc1)Nc1ccc2c(c1)CCC2 returned BRCA1 expr up inconclusive, gsp antagonist -7%, IL2 activator -5, gsp agonist 9%[15.4 µM] and IDH1 R132H inh 14%.
For N#C/C(=N\Nc1ccc(Br)cc1)C(=N)N1CCOCC1 the results were BRCA1 expr up 10µM*, gsp antagonist -14%, IL2 activator -3, gsp agonist -2% and IDH1 R132H inh 5%.
Screening CC(=O)Nc1ccc(NC(=O)C2CCC(N3C(=O)C4C5C=CC(C6CC56)C4C3=O)CC2)cc1 (configuration not stated) returned BRCA1 expr up -14%, gsp antagonist 8%, IL2 activator 1, gsp agonist 24% and IDH1 R132H inh -6%.
CCCCCNC(=O)C(C#N)c1nc2ccccc2nc1N1CCCC1 (configuration not stated) was read as BRCA1 expr up 14%, gsp antagonist 2%, IL2 activator 150*, gsp agonist 7% and IDH1 R132H inh 11%.
COc1cccc(-c2ncc3ccccc3c2COC(=O)N2CCCCC2)c1 was read as BRCA1 expr up -4%, gsp antagonist 6%, IL2 activator 0 and IDH1 R132H inh -7%.
CC1C(=O)N(Cc2cn(Cc3ccco3)nn2)CCS(=O)(=O)N1Cc1ccc(-c2ccccc2Cl)cc1 (configuration not stated) was read as BRCA1 expr up -20% and IL2 activator -1.
Screening Cc1cccc(C)c1NC(=O)CSc1nnc(Cc2ccccc2)o1 returned BRCA1 expr up 6%, gsp antagonist 11%, IL2 activator -1, gsp agonist 3% and IDH1 R132H inh 3%.
`CN(CC(=O)N1CCCCCC1)S(=O)(=O)c1ccc(F)cc1` gave BRCA1 expr up 10µM*, gsp antagonist 7%, IL2 activator 2, gsp agonist -14% and IDH1 R132H inh -5%.
Screening COc1ccc2[nH]c(C(=O)Nc3ccc(C)c(F)c3)cc2c1 returned BRCA1 expr up 3.5µM*, gsp antagonist 3%, IL2 activator 1, gsp agonist 27% and IDH1 R132H inh 0%.
Screening COc1cccc(/C=C2\Oc3cc(OCC(=O)N4CCCC4)ccc3C2=O)c1OC returned BRCA1 expr up 3%, gsp antagonist 5%, IL2 activator -1, gsp agonist 18% and IDH1 R132H inh -5%.
Screening COc1ccc(NC(=O)CSc2ccc3c4c(cccc24)C(=O)c2ccccc2-3)cc1 returned BRCA1 expr up -10%, gsp antagonist 9%, IL2 activator 184*, gsp agonist -13% and IDH1 R132H inh -3%.
`Nc1nc(-c2ccc(Br)cc2)cs1` gave BRCA1 expr up 16µM*, gsp antagonist -17%, IL2 activator 0, gsp agonist 7% and IDH1 R132H inh -1%.
CC(C(=O)NCc1ccccc1)n1cc([N+](=O)[O-])cn1 (configuration not stated) was read as BRCA1 expr up 9%, gsp antagonist 5%, IL2 activator 0, gsp agonist 1.6µM* and IDH1 R132H inh -11%.
COc1ccc(NC(=O)Nc2nnc(-c3ccncc3)s2)cc1 was read as BRCA1 expr up 69%, gsp antagonist 35µM*, IL2 activator -1, gsp agonist 5% and IDH1 R132H inh -9%.
Screening COc1ccc(NC(=S)NC(=O)c2ccccc2)cn1 returned BRCA1 expr up 11µM*, gsp antagonist -2%, IL2 activator -1, gsp agonist -20% and IDH1 R132H inh 5%.
Screening CC1(C(=O)OCC(=O)c2c[nH]c3ccccc23)CC1(Cl)Cl (configuration not stated) returned BRCA1 expr up 8.9µM*, gsp antagonist -10%, IL2 activator 1, gsp agonist -8% and IDH1 R132H inh 3%.
Screening COc1ccccc1C(=O)Nc1ccc2ccccc2c1 returned BRCA1 expr up 65%, gsp antagonist -10%, IL2 activator -1, gsp agonist 8% and IDH1 R132H inh 7%.
For CNc1nc(N2CCCN(C)CC2)nc2cc(OC)c(OC)cc12 the results were BRCA1 expr up -21%.
Screening NC(=O)c1sc2nc3c(cc2c1N)CCC3 returned BRCA1 expr up 8.9µM*, gsp antagonist 2%, IL2 activator 0, gsp agonist -1% and IDH1 R132H inh 2%.
`Cc1ccc([N+](=O)[O-])cc1NC(=O)c1ccc(C(C)(C)C)cc1` gave BRCA1 expr up -58%, gsp antagonist -31%, IL2 activator -2, gsp agonist -34% and IDH1 R132H inh 7%.
`COc1ccc(-c2cn(CC3CCCCC3)nn2)cc1` gave BRCA1 expr up inconclusive, gsp antagonist 6%, IL2 activator -1 and IDH1 R132H inh -1%.
`Oc1ccccc1C1C=C(c2ccc3c(c2)OCO3)NC(c2ccc(F)c(Br)c2)N1` (configuration not stated) gave BRCA1 expr up -2%.
COc1cc(-c2nnc(COc3ccc(Cl)cc3C)o2)cc(OC)c1OC was read as BRCA1 expr up -11%, gsp antagonist 7%, IL2 activator -1, gsp agonist 14% and IDH1 R132H inh 4%.
Screening Cc1ccc(O)c(CNc2ccccn2)c1 returned BRCA1 expr up 16µM*, gsp antagonist 8%, IL2 activator -2, gsp agonist -5% and IDH1 R132H inh 5%.
For Cc1ccc(-c2cc(C(=O)NCc3ccccn3)no2)cc1 the results were BRCA1 expr up 11µM*, gsp antagonist 8%, IL2 activator 2, gsp agonist -17% and IDH1 R132H inh 8%.
`O=C1C2CCCN2C(c2cccc(Br)c2)N1c1ccc(F)cc1` (configuration not stated) gave BRCA1 expr up 5%, gsp antagonist -4%, IL2 activator -2, gsp agonist 10% and IDH1 R132H inh -6%.
`Cc1ccc(C(=O)Nc2ccc(C(F)(F)F)n(C)c2=O)cc1` gave BRCA1 expr up 15%, gsp antagonist 22%, IL2 activator -1, gsp agonist -3%[15.4 µM] and IDH1 R132H inh 3%.
Screening Cc1c(C)n(Cc2ccc(F)cc2)c2ccc(C(=O)N3CCN(c4ccc(F)cc4)CC3)cc12 returned IDH1 R132H inh 1%.
COc1cccc(N2CCN(C(=O)c3ccc(Cn4c(=O)[nH]c5cc(OC)c(OC)cc5c4=O)cc3)CC2)c1 was read as BRCA1 expr up -6% and IDH1 R132H inh -8%.
For CN(C)c1ccc(NC(=O)Nc2ccc3c(c2)nnn3C)cc1 the results were BRCA1 expr up inconclusive, gsp antagonist inconclusive, IL2 activator 1, gsp agonist -10%[15.4 µM] and IDH1 R132H inh 5%.
Screening Cc1ccc(Nc2nc(CSc3nnnn3C)cs2)cc1 returned BRCA1 expr up 3.2µM*, gsp antagonist -7%, IL2 activator 0, gsp agonist -31% and IDH1 R132H inh 2%.

Source: PubChem (National Center for Advancing Translational Sciences (NCATS))
